In PubChem BioAssay (NCATS):
Values without a mark were called inactive. Inconclusive results are not listed. Entries that show only a call come without a potency. The source made the active and inactive calls. Calls follow the shape of the dose curve; as a rule, active = well fitted curve in the direction sought with a large enough effect; inconclusive = small, poorly fitted or top-dose-only effect, or another doubt; inactive = no such curve, though single readings can be large; an effect the other way counts as inactive or inconclusive.

Experiments:
[1] = target: Alpha-galactosidase (Coffea arabica) (UniProt Q42656); test: Counterscreen for Glucocerebrosidase Inhibitors: qHTS Assay for Coffee Bean alpha-Galactosidase at pH 4.5 (AID 957); also: series mostly up to about 77 µM
Summary of the method: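 Green coffee bean enzyme (2 nM final) was incubated with compounds (0.7 nM to 77 uM) and 4-methylumbelliferyl alpha-D-galactopyranoside (80 uM final) in 50 mM citric acid, 0.005% Tween-20, pH 4.5, 20 min at room temperature; AC50 from Hill fits.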

[2] = target: Alpha-galactosidase (Coffea arabica) (UniProt Q42656); test: Counterscreen for Glucocerebrosidase Inhibitors: qHTS Assay for Coffee Bean alpha-Galactosidase at pH 5.9 (AID 998)
Summary of the method: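 Green coffee bean enzyme (2 nM final) was incubated with compounds (0.7 nM–77 uM) and 4-methylumbelliferyl alpha-D-galactopyranoside (80 uM) in citrate buffer pH 5.9, 20 min at room temperature. High-pH stop; fluorescence 365/440 nm; AC50 from Hill fits.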

[3] = target: Cytochrome P450 3A4 (Homo sapiens) (UniProt P08684); test: qHTS Assay for Inhibitors and Substrates of Cytochrome P450 3A4 (AID 884); also: potency is read from the fitted curve at half-maximal effect; nearly all actives have a fitted effect of over 50% in size
Summary of the method: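 20 nM human CYP3A4 with 25 uM Luciferin-PPXE (at KM) in 200 mM KPO4, preincubated 10 min with compound; NADPH regeneration started a 60 min RT reaction. Luciferin detected by luminescence, normalized to 57 uM ketoconazole as full inhibition.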

[4] = target: Cytochrome P450 3A4 (Homo sapiens) (UniProt P08684); test: qHTS Assay for Activators of Cytochrome P450 3A4 (AID 885); also: nearly all actives have a fitted effect of over 65% in size
Summary of the method: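 Human CYP3A4 (20 nM) with Luciferin-PPXE at 25 uM (its KM) in 200 mM KPO4; 10 min compound preincubation, then NADPH regeneration and 60 min reaction at RT. Luciferin read by luminescence; normalized to 57 uM ketoconazole full inhibition.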

[5] = target: Cytochrome P450 2C19 (Homo sapiens) (UniProt P33261); test: qHTS Assay for Inhibitors and Substrates of Cytochrome P450 2C19 (AID 899); also: nearly all actives have a fitted effect of over 60% in size; also: potency is read from the fitted curve at half-maximal effect
Summary of the method: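 Human CYP2C19 (5nM) with Luciferin-H EGE at 10uM (its KM) in 50mM KPO4 was preincubated with compound for 10 min at 37C. NADPH regeneration started a 60 min 37C reaction. Luciferin was read by luminescence, normalized to 57uM ketoconazole.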

[6] = Confirmation and Secondary Assay for Modulators of Hemoglobin Beta Chain Splicing at IVS2 654 locus (AID 910);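 also: per-well total GFP intensity by laser scanning cytometry after 2-day treatment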
Summary of the method: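 HeLa cells stably carrying EGFP interrupted by mutant beta-globin IVS2-654 intron (CMV-driven) were treated with compound for 2 days at 37C; corrected splicing was scored as total peak GFP intensity per well (488 nm excitation, 500-520 nm emission).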

[7] = Confirmation and Secondary Assay for Modulators of Hemoglobin Beta Chain Splicing at IVS2 705 locus (AID 930);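 also: HeLa cells stably expressing the EGFP-705 splicing reporter; GFP fluorescence per well restored by corrected splicing of the IVS2-705 intron in EGFP; series mostly up to about 46 µM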
Summary of the method: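 Fluorescence gain (488 nm laser, 500-520 nm PMT) reflects restored correct splicing of a mutant IVS2-705 intron inside EGFP in stably transfected HeLa cells after 2-day compound treatment.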

[8] = target: Cytochrome P450 2D6 (Homo sapiens) (UniProt P10635); test: qHTS Assay for Inhibitors and Substrates of Cytochrome P450 2D6 (AID 891); also: potency is read from the fitted curve at half-maximal effect; nearly all actives have a fitted effect of over 60% in size
Summary of the method: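 Human CYP2D6 (5 nM) with 30 uM Luciferin-ME EGE (at Km) in 100 mM KPO4, compound preincubated 10 min, then NADPH regeneration system for 60 min at room temperature. Luciferin read by luminescence; normalized to 1.43 uM quinidine.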

Sequence of Cytochrome P450 2C19 (Homo sapiens) (P33261 whole entry, looked up): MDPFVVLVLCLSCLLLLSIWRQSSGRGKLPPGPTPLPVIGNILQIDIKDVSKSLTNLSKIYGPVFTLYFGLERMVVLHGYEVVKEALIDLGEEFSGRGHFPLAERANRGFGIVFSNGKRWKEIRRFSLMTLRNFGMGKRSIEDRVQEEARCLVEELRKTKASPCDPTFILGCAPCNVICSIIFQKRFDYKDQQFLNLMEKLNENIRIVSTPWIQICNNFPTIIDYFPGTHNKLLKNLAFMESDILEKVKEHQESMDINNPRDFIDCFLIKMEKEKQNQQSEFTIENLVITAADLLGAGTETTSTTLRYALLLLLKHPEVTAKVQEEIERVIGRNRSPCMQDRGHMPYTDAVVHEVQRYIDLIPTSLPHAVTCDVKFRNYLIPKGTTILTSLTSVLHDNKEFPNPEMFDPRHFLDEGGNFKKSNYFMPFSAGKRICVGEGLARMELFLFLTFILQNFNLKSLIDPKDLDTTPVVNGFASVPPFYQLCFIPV
Sequence of Alpha-galactosidase (Coffea arabica) (Q42656 whole entry, looked up): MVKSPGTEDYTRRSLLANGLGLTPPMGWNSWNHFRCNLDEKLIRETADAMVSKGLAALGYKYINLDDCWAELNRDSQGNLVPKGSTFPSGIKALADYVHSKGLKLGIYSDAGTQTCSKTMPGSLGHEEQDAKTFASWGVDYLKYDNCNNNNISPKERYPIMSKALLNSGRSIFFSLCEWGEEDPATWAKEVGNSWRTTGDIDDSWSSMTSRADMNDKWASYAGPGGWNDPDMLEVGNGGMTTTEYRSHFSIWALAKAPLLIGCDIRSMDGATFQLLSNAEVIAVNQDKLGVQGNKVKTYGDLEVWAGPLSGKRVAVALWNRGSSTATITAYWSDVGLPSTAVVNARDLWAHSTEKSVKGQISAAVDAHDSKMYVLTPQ
Sequence of Cytochrome P450 3A4 (Homo sapiens) (P08684 whole entry, looked up): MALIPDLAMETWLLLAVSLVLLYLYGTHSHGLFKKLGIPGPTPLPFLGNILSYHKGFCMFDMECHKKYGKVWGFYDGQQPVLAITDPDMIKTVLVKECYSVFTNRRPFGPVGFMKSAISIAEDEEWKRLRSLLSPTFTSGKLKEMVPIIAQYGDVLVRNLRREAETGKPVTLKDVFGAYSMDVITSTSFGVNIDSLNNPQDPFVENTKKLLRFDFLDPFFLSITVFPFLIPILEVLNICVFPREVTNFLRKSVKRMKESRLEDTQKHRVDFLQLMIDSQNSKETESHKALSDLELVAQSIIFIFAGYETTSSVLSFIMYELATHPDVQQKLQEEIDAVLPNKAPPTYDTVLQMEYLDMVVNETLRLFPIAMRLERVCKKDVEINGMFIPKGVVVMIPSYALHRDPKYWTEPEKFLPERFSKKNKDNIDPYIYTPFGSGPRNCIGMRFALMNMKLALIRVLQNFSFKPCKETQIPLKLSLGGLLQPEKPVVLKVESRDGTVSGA
Sequence of Cytochrome P450 2D6 (Homo sapiens) (P10635 whole entry, looked up): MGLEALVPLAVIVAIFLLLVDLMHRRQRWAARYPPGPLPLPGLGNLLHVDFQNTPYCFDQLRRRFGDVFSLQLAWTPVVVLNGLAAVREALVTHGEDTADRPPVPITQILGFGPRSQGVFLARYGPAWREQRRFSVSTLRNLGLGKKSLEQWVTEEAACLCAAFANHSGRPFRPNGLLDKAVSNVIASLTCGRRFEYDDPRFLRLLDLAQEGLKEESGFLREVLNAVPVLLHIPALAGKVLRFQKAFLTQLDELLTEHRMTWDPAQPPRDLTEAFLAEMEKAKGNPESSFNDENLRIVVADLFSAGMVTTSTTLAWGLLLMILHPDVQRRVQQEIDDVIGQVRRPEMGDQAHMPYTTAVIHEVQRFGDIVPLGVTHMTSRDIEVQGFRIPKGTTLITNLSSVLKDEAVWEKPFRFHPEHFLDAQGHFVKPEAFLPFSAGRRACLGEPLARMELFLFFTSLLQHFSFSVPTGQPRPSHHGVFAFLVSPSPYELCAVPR

## Nc1nc(N)c2nc(CNc3ccc(C(=O)N[C@H](CCC(=O)O)C(=O)O)cc3)cnc2n1
[1]
  outcome: inactive
[2]
  outcome: inactive

## CCCCCCCCCC[Si](C)(C)CCC(=O)N[C@@H](Cc1ccc(C)cc1)c1ccccc1
[1]
  outcome: inactive
[2]
  outcome: inactive

## COC(=O)NC/C=C\c1nc(CC/C=C\C(=O)O[C@H]2C[C@H]3CC(=O)O[C@@H](/C=C\CC(C)C)C[C@@H]4CC[C@H](C)[C@H](C[C@@H](OC)C[C@H](C2)O3)O4)co1
[3]
  Potency: 5010 nM (active)
[4]
  activity change, positive = activation: -81.2% [at 11.4 µM]
[5]
  activity, negative = inhibition: 68.9% [at 11.4 µM]

## COc1cc2c(cc1OC)[C@@H]1C(=O)c3ccc(OC)c(CC=C(C)C)c3OC1CO2 (some centres not stated)
[3]
  Potency: 3160 nM (active)
[4]
  Potency: inactive
[6]
  Potency: inactive
[7]
  outcome: inactive

## O=C1c2ccccc2-c2cc([N+](=O)[O-])c([N+](=O)[O-])cc21
[3]
  Potency: 501 nM (active)
[4]
  activity change, positive = activation: -119% [at 11.4 µM]
[8]
  Potency: 3160 nM (active)
[5]
  Potency: 398 nM (active)

## Oc1ccc2c(c1)OCO2
[4]
  Potency: inactive

## CCC(C)C(=O)OC1C[C@@]2(C)C(c3ccoc3)OC(=O)CC23OC2(C)OC34C(OC(=O)C(C)C)[C@]3(O)C(OC(=O)C5(C)OC5C)[C@]5(C)CC3(O)[C@](C)(C5CC(=O)OC)C14O2 (some centres not stated)
[3]
  Potency: 2510 nM (active)
[4]
  Potency: inactive
[6]
  Potency: inactive
[7]
  outcome: inactive

## C[C@@]12CC[C@@H]3c4ccc(O)cc4C[C@H](CCCCCCCCCS(=O)CCCC(F)(F)C(F)(F)F)[C@H]3[C@@H]1CC[C@@H]2O (some centres not stated)
[4]
  Potency: inactive

## CCC(C(=O)C(C)C(O)C(C)CCc1ccc(C)c(O)c1C(=O)O)C1OC(CC)(C2CC[C@@](O)(CC)C(C)O2)CC1C (some centres not stated)
[4]
  Potency: inactive

## Cc1c(N=C=O)cccc1N=C=O
[4]
  Potency: inactive

## CCC(=O)OC1CCC2C3CCc4cc(O)ccc4C3CC[C@]12C (some centres not stated)
[4]
  Potency: inactive

## COCOc1ccc(Br)cc1C(=O)/C=C\c1ccc2c(c1)OCO2
[3]
  Potency: 3160 nM (active)
[4]
  activity change, positive = activation: -91.5% [at 11.4 µM]
[8]
  Potency: 3160 nM (active)
[5]
  Potency: 63.1 nM (active)

## CC1(C)C(=O)[C@@H]2OC2[C@@]2(C)C1CC(O)[C@]1(C)C2CC[C@@]2(C)C(c3ccoc3)OC(=O)C3OC312 (some centres not stated)
[3]
  Potency: 1000 nM (active)
[4]
  Potency: inactive
[6]
  Potency: inactive
[7]
  outcome: inactive
